Assay outcomes deposited in PubChem BioAssay by National Center for Advancing Translational Sciences (NCATS).
CBFb RUNX1 block: qHTS Assay for Compounds Blocking the Interaction Between CBF-beta and RUNX1 for the Treatment of Acute Myeloid Leukemia; Runt-related transcription factor 1 (Homo sapiens) + Core-binding factor subunit beta …; AlphaScreen CBFb-His/RUNX1-biotin binding, biochemical; Potency, µM (highest dose often 59.8 µM), for the others: at the highest dose activity, negative = inhibition, actives largely listed as inhibitors; 230,000 tested, under 10 active; AID 1477, 2009; note: % of control where 0% means no effect
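CBF-beta (His) and RUNX1 (biotin), 30 nM each; 20 min preassociation; + compound, 15 min; + beads 50 ng each (Ni, streptavidin), 90 min; RT; AlphaScreen read.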
Six1-Eya2 inh: qHTS Assay for Inhibitors of the Six1/Eya2 Interaction; Homeobox protein SIX1 (Homo sapiens) + Protein phosphatase EYA2 (Homo sapiens), …; activity change, % (concentration not given with the values); AlphaScreen GST-Six1/His-Eya2 binding, biochemical; hits give low values; AID 651725, 2012; actives 0.56% (n = 360,000); in the data active = activity change below about -65%; inconclusive = mostly about -30% to -63%; note: % is set by controls: 0 for no effect and ±100 for the full control effect
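Homogeneous AlphaScreen proximity assay pairing GST-Six1 with His-tagged Eya2 (added as 5X mix: 250 nM and 500 nM) in 50 mM Tris pH 8.0, 300 mM NaCl, 1 mM TCEP. Glutathione donor and nickel acceptor beads; 1 h, 37 °C, dark.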
MBNL1-CUG inh: qHTS Assay for Inhibitors of MBNL1-poly(CUG) RNA binding; Potency, µM (titrated, usually from 57.5 µM), without a hit: at the highest dose activity change, negative = inhibition, most hits filed as inhibitors; actives 0.036% (n = 280,000); TR-FRET MBNL1-His/biotin-(CUG)12 binding, 665/545 ratio; Muscleblind-like protein 1 (Homo sapiens), Q9NR56; AID 2675, 2010; active = well fitted inhibition curve with a large enough effect in the signal ratio, with a control signal flat, not every such curve was filed as active; inconclusive = small, poorly fitted or top-dose-only effect, or effect the other way, or a change in a side signal; inactive = no such curve, though single readings can be large or run the other way; the % refers to the signal ratio; note: potency is the fitted concentration of half-maximal effect; % is set by controls: 0 for no effect and ±100 for the full control effect
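MBNL1-His + Biotin-(CUG)12, cpd titration 92 nM–58 uM; Tb anti-His Ab 0.055 ng/ul, SA-XL665 5 nM (final); 60 min RT; ratiometric 665/545 nm, Ex 340 nm; normalized to buffer and full-complex controls.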
VP16 counter: VP16 counterscreen qHTS for inhibitors of ROR gamma transcriptional activity. Drosophila S2 Gal4-VP16 UAS-luciferase, luminescence, 20 h. actives 3.5% (n = 310,000). Potency, µM (highest dose often 53.6 µM), inactives show top-dose activity, negative = inhibition, usual class: inhibitors;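 note: Gal4-VP16 expression switched on by copper sulfate through the metallothionein promoter; potency is the fitted concentration of half-maximal effect; % is set by controls: 0 for no effect and ±100 for the full control effect; nearly all actives have a fitted effect of over 50% in size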
RORgamma inh: qHTS for inhibitors of ROR gamma transcriptional activity | AID 2551, 2010 | Drosophila S2 Gal4-RORgamma UAS-luciferase reporter, 20 h | Nuclear receptor ROR-gamma (Mus musculus), P51450 | Potency, µM (titrated, usually from 53.6 µM), without a hit: at the highest dose activity change, negative = inhibition, actives largely listed as inhibitors | actives 5.4% (n = 310,000); note: potency is the fitted concentration of half-maximal effect; % is set by controls: 0 for no effect and ±100 for the full control effect; nearly all actives have a fitted effect of over 60% in size
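ROR gamma transcriptional activity was tracked as Gal4-UAS luciferase output in stably transfected Drosophila Schneider cells, with compound added 1 hr before 700 uM copper sulfate induction and a 20 hr ambient-temperature incubation.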
CtBP-E1A blk: qHTS Assay for Inhibitors of the CtBP/E1A Interaction; CtBP / adenovirus E1A interaction (AlphaScreen); AlphaScreen GST-E1A/His-CtBP binding, 1536-well; hits give low values; activity change, % (concentration not given with the values); actives 0.49% (n = 340,000); in the data active = activity change below about -65%; inconclusive = mostly about -30% to -63%; note: % is set by controls: 0 for no effect and ±100 for the full control effect
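In 5 uL wells, 23 nL compound meets equimolar GST-E1A and His-CtBP (5X stock 125 nM each) for 2 h, 37 °C. Beads (5X, 50 ug/mL) then 1 h, 37 °C, dark.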
An asterisk follows results filed as active; [ ] = another dose, or the depositor's remark. Most compounds without a hit are left out; they make up all but 5.5% or so of the library. Unless noted, calls come from the whole dose curve; as a rule, active = well fitted curve in the direction sought with a large enough effect; inconclusive = small, poorly fitted or top-dose-only effect, or another doubt; inactive = no such curve, though single readings can be large; an effect the other way counts as inactive or inconclusive.

CNC(=S)N/N=C(\C)c1ccc2c(c1)OCO2 was read as CBFb RUNX1 block 16.4%, Six1-Eya2 inh -8.5, VP16 counter inconclusive and RORgamma inh 7.08µM*.
Cn1c(SCC(=O)NCc2ccco2)nnc1C1CCCC1 was read as Six1-Eya2 inh 1.4, MBNL1-CUG inh -5.5%, VP16 counter 2.4%, RORgamma inh -15.5% and CtBP-E1A blk 7.8.
Cc1cccc(C)c1NC(=S)NC(=O)c1ccc(Br)o1 was read as CBFb RUNX1 block -4.5%, Six1-Eya2 inh -5.7, MBNL1-CUG inh -3.7%, VP16 counter inconclusive, RORgamma inh 3.16µM* and CtBP-E1A blk -9.2.
For Cc1cc(C)nc(-n2nc(C)cc2NC(=O)CNCc2ccccc2)n1 the results were CBFb RUNX1 block 1.8%, Six1-Eya2 inh 12.9, MBNL1-CUG inh -8.9%, VP16 counter inconclusive, RORgamma inh 5.62µM* and CtBP-E1A blk -1.2.
For Cc1ccc(S(=O)(=O)Nc2cc3c4c(c2)CC(=O)N4CCC3)cc1 the results were Six1-Eya2 inh -4.7 and CtBP-E1A blk 4.4.
COc1ccccc1N1CC(C(=O)Nc2ccc(C)c(S(=O)(=O)N3CCOCC3)c2)CC1=O (stereo unspecified) was read as Six1-Eya2 inh -4.4 and CtBP-E1A blk 0.5.
For O=C(N/N=C/c1cc(Cl)cc([N+](=O)[O-])c1O)NC12CC3CC(CC(C3)C1)C2 the results were CBFb RUNX1 block -1.4%, Six1-Eya2 inh -12.7, MBNL1-CUG inh 12.6%, VP16 counter inconclusive, RORgamma inh 3.98µM* and CtBP-E1A blk 5.1.
CCNC(=O)NC(=O)C(C)OC(=O)CCCSc1nc2ccccc2s1 (stereo unspecified) was read as CBFb RUNX1 block -3.8%, Six1-Eya2 inh -2.6, MBNL1-CUG inh -8.7%, VP16 counter 4.47µM*, RORgamma inh inconclusive and CtBP-E1A blk -7.8.
`CN(C)c1cc(Nc2ccc(O)cc2)c([N+](=O)[O-])c2nonc12` gave CBFb RUNX1 block -0.4%, Six1-Eya2 inh -1.7, MBNL1-CUG inh inconclusive, VP16 counter -1.9%, RORgamma inh 1.5% and CtBP-E1A blk 0.4.
For CC(C)Oc1ccc(C(=O)NC2=NCCS2)cc1 the results were CBFb RUNX1 block 5.0%, Six1-Eya2 inh 4.9, MBNL1-CUG inh -1.4%, VP16 counter 1.0%[10 µM], RORgamma inh 10µM* and CtBP-E1A blk 1.5.
`Oc1ccccc1/C=N/NC(=S)NCCc1ccccc1` gave Six1-Eya2 inh inconclusive, MBNL1-CUG inh -13.7%, VP16 counter 22.4µM*, RORgamma inh 7.08µM* and CtBP-E1A blk -65.3*.
Screening Cc1cc(-c2csc(NC(=O)c3ccc(S(=O)(=O)N(C)C)cc3)n2)c(C)n1-c1ccccc1 returned CBFb RUNX1 block -9.5%, Six1-Eya2 inh 0.7, MBNL1-CUG inh 21.5%, VP16 counter 0.1%, RORgamma inh -26.3% and CtBP-E1A blk 3.7.
For COc1cccc(/C=N/NC(=O)COc2cccc3cccnc23)c1O the results were CBFb RUNX1 block 3.1%, Six1-Eya2 inh inconclusive, MBNL1-CUG inh 7.8%, VP16 counter 12.6µM*, RORgamma inh 2.24µM* and CtBP-E1A blk -79.9*.
For COc1cc(OC)c(C(=O)Nc2cc(S(=O)(=O)N3CCOCC3)ccc2N2CCN(C)CC2)cc1OC the results were Six1-Eya2 inh -6.4 and CtBP-E1A blk -3.7.
Screening CC(C)c1nnc(NC(=O)CS(=O)(=O)Cc2ccccc2)s1 returned CBFb RUNX1 block 1.5%, Six1-Eya2 inh 7.9, MBNL1-CUG inh 1.7%, VP16 counter 10.3%, RORgamma inh -17.9% and CtBP-E1A blk 4.5.
Screening COc1ccccc1/C=C1\SC(=S)N(CCC(=O)N2CCCCC2CCO)C1=O (stereo unspecified) returned Six1-Eya2 inh -6.2, MBNL1-CUG inh inconclusive, VP16 counter -1.5%, RORgamma inh inconclusive and CtBP-E1A blk -6.1.
